GPR151 ag – activators of human GPR151, primary screen, cell-based, PathHunter beta-arrestin, luminescence. G-protein coupled receptor 151 (Homo sapiens), Q8TDV0. 1% of 650,000 active. PathHunter beta-arrestin GPR151 cells. activation, % at 11.2 µM; in the data active = activation above about 4.9%;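 note: 0% = median of compound wells and 100% = cells with positive control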
Target sequence (Q8TDV0 whole entry, looked up): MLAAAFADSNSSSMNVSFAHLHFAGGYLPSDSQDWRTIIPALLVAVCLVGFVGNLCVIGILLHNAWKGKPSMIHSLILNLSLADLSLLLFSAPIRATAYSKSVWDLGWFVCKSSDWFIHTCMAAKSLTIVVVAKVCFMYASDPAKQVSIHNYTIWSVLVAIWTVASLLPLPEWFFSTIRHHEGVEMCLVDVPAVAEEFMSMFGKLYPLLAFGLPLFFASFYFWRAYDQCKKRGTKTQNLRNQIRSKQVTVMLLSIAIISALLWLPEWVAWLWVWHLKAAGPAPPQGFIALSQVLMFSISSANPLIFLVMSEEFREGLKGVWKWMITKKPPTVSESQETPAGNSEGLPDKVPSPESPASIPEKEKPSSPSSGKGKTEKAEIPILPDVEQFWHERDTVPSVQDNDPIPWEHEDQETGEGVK
FBW7 act – FBW7 E3 ligase activators, primary screen, biochemical, AlphaScreen, human; F-box/WD repeat-containing protein 7 (Homo sapiens), Q969H0; AlphaScreen FBW7–phospho-cyclin E peptide binding, activator screen; normalized activity (activation), % at 26.1 µM; 0.13% of 650,000 active; AID 1259310, 2017; in the data active = normalized activity above about 1.9%;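 note: purified mutant Fbw7 with reduced substrate affinity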
MITF inh – MITF inhibitors, primary screen, biochemical, AlphaScreen, human | AID 1259374, 2018 | Microphthalmia-associated transcription factor (Homo sapiens), O75030 | AlphaScreen MITF homodimerization, bead proximity signal | 0.91% of 650,000 active | inhibition, % at 2.6 µM; in the data active = inhibition above about 50%;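 note: 0% = vehicle wells with protein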
TEAD-YAP block – TEAD-YAP interaction inhibition, primary screen, TEAD-YAP interaction inhibitor project, luminescence, HEK-TIYL cells; TEAD-Gal4/YAP UAS-luciferase luminescence; 1.4% of 640,000 active; inhibition, % at 9.12 µM; in the data active = inhibition above about 32%;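 note: 0% = median of test compound wells and 100% = reference inhibitor wells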
MITF confirm – MITF inhibitors, retest of hits, confirmation, biochemical, AlphaScreen, triplicate; 16% of 4,700 active; inhibition, % at 2.6 µM; shares compounds with MITF inh; AlphaScreen MITF homodimerization, biotin/His-MITF beads;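 active = inhibition above a cutoff derived from the DMSO control wells, cut at about 28% in these data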;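 note: 0% = MITF dimer wells with DMSO only; inhibitors lower the bead chemiluminescence by keeping MITF from dimerizing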
AlphaScreen DR – AlphaScreen optical interference compounds, dose response, counter-screen, biochemical, HTS; shares compounds with MITF inh; AlphaScreen optical interference counterscreen, cell-free; IC50, µM; 6% of 480 active; AID 1259373, 2018; call rule not given here
AS interf ctr – AlphaScreen optical interference compounds, counter-screen for MITF inhibitor project, biochemical, triplicate. shares compounds with MITF inh. LysRS AlphaScreen counterscreen, signal interference. inhibition, % at 2.6 µM. 7.6% of 4,700 active. AID 1259376, 2018;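 active = inhibition above a cutoff derived from the DMSO control wells, cut at about 30% in these data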
Starred values were filed as active, the others as inactive; · = no result given. Hits are enriched below; roughly 3.5% of the tested compounds scored in any of these assays.

SMILES	GPR151 ag	FBW7 act	MITF inh	TEAD-YAP block	MITF confirm	AS interf ctr	others
COc1cc(CN2CCC(N3CCN(C)CC3)CC2)cc(OC)c1OC	0	0	87*	-1	-14	-5
COc1ccccc1CNS(=O)(=O)c1ccc(F)cc1	1	0	7	14	·	·
Cc1occc1C(=O)N(C)C(Cc1ccccc1F)C1CCN(C(=O)C2(C)CC2)CC1 (centres undefined)	0	0	20	9	·	·
CC(=O)N(Cc1ccc(F)cc1)C1=C(Cl)C(=O)c2ccccc2C1=O	-3	0	10	13	·	·
Clc1ccc(SCCOCCN2CCNCC2)cc1	-1	0	59*	-7	-15	-4
COc1ccc2c(c1)CC(C(=O)Nc1ccc(-c3cn[nH]c3)cc1OCC#N)CO2 (centres undefined)	0	0	52*	2	43*	19	AlphaScreen DR=>6.5
CCOC(=O)c1ccc(-c2ccc(/C=C3/C(=O)NC(=O)N(Cc4ccco4)C3=O)o2)cc1	-1	0	34	-61	·	·
Brc1cccc(OCCn2cnc3ccccc32)c1	0	0	68*	-3	4	16
COc1cccc(CN(CCN(C)C)C(=O)c2cnc3cc(-c4cn[nH]c4)ccn23)c1	-2	0	-4	-10	·	·
COC(=O)c1c(NC(=O)Cc2cccs2)sc2c1CC(C)(C)NC2(C)C	2	0	8	-2	·	·
O=C(Nc1ccccc1C(F)(F)F)c1ccc(NC(=O)c2ccccc2C(=O)O)cc1	1	0	56*	-34	-3	0
COc1ccc(CN2CCN(Cc3ccccc3C(F)(F)F)CC2)c(OC)c1OC	-1	0	59*	3	5	16
O=C(CSCc1ccccc1)N1CCC(Cn2cnc3ccccc32)CC1	2	0	67*	5	4	15
CNC(=O)c1ccccc1Nc1cc(Nc2ncccn2)ncc1C(F)(F)F	-1	0	21	24	·	·
CCOC(=O)C(Cl)NNc1ccccc1[N+](=O)[O-] (centres undefined)	-1	0	72*	-9	20	-1
Clc1cc2c(c3ncccc13)OCN(CC1CCCO1)C2 (centres undefined)	0	-1	88*	21	100*	101*
CCN(CC)CC(O)CN1CCN(C(=O)c2ccccc2)CC1 (centres undefined)	-2	0	52*	-6	11	10
CN1CCN(CC(O)Cn2cc(/C=N/O)c3ccccc32)CC1 (centres undefined)	-2	0	59*	-3	13	11
COc1cc(OC)cc(C(=O)N2CCN(C3CCCCCC3)CC2)c1	2	0	59*	0	0	12
CCC(C)c1ccccc1OCCN1CCNCC1 (centres undefined)	-1	0	40	-6	·	·
COc1cc(OC)c(CN2CCCC(O)C2)cc1Br (centres undefined)	-1	2	54*	5	33*	-4	AlphaScreen DR=>6.5
COc1ccc(CCNc2cc(Nc3cnccn3)ncn2)cc1	-1	0	12	3	·	·
Brc1c(OCCn2ccnc2)ccc2ccccc12	2	0	57*	17	-9	18
Cc1cc(NC(=O)CN2CCCCC2)c2ccccc2n1	1	0	51*	4	21	-8
Cc1nonc1OCCCNc1ccc([N+](=O)[O-])cc1	-1	1	4	17	·	·
SMILES	GPR151 ag	FBW7 act	MITF inh	TEAD-YAP block	MITF confirm	AS interf ctr	others
COc1cccc(CN2CCN(Cc3cccc(Oc4ccccc4)c3)CC2)c1OC	0	0	74*	-7	5	3
CCN1CCN(C(c2ccc(C)cc2)c2nnnn2C(C)(C)CC)CC1 (centres undefined)	0	0	52*	-3	7	21
Cc1ccc(Cc2cnc(NC(=O)CCCOc3ccc(Cl)cc3)s2)cc1	0	0	11	7	·	·
C=CCOc1ccc(C(=O)NCc2cccnc2)cc1	0	0	-7	8	·	·
COc1cc(C(=O)N2CCN(Cc3cccc4ccccc34)CC2)cc(OC)c1OC	-2	0	57*	7	5	8
COc1ccc2c(c1)OC1(C)CC2C(S(=O)(=O)c2ccc(C(C)(C)C)cc2)C(=O)N1C (centres undefined)	1	0	16	-1	·	·
CC(=O)c1c2c(n3cc4ccccc4cc13)C(=O)c1ccccc1C2=O	-1	0	12	-3	·	·
CN1CCCN(CC(=O)N2CCc3ccccc32)CC1	1	-1	78*	-4	4	5
CCCCCCOc1ccccc1/C=C1/N=C(c2ccc(Cl)cc2)OC1=O	0	0	8	3	·	·
COc1cccc(CN2CCN(Cc3cc(OC)cc(OC)c3)CC2)c1	0	0	80*	6	17	20
Cc1cc(C)n(-c2ccc(N3CCN(C(=O)COc4ccccc4)CC3)nn2)n1	-1	1	17	3	·	·
COc1ccc(COCC(O)CNCCCN2CCOCC2)cc1OC (centres undefined)	-1	0	54*	9	-7	-2
O=C(Nc1ccc(F)cc1)N[C@H]1C[C@H]2C(=O)N[C@@H](CSCc3ccccc3)C(=O)N2C1	0	0	0	4	·	·
Fc1ccccc1CN1CCN(Cc2ccc3ccccc3c2)CC1	-1	1	75*	0	-7	1
C[C@@H]1NC(=O)[C@H]2CN(C(=O)NCc3ccccc3)CCN2C1=O	0	0	71*	-2	75*	-11	AlphaScreen DR=>6.5
COc1cc(OC)c(OC)cc1CN1CCN(Cc2cc(OC)c(O)c(OC)c2)CC1	-1	0	60*	-3	2	9
COc1ccc(CN2CCCC(C(=O)N3CCCCCC3)C2)cc1OC (centres undefined)	0	0	60*	0	-13	-7
Fc1ccc(C2CCN(Cc3cccnc3)CC2)cc1	0	0	53*	-2	4	9
O=C1c2ccccc2C(=O)N1Cc1cccnc1	1	0	11	-3	·	·
Cc1ccc(C(=O)O)cc1N1C(=O)c2ccc(C(=O)c3cccc([N+](=O)[O-])c3)cc2C1=O	0	0	5	-1	·	·
COc1ccc(-n2c(C)nc3c(cnn3-c3ccc(F)cc3)c2=O)cc1Cl	0	0	4	-2	·	·
Cc1cccc(C(=O)Nc2c3c(nn2-c2ccc(F)cc2)CSC3)c1	2	0	53*	-3	35*	-3	AlphaScreen DR=>5.5
NS(=O)(=O)c1ccc(CNc2ccc3ncc(-c4ccc(F)c(Cl)c4)n3n2)cc1	1	0	-3	0	·	·

Screening results from PubChem.
